PubChem BioAssay (Tox21)
Records with an inconclusive call do not appear. Activity calls are given as the source filed them. Calls come from the whole dose curve; as a rule, active = well fitted curve in the direction sought with a large enough effect in the repeat runs; inconclusive = weak or mixed curves; inactive = no such curve, though single readings can be large; an effect the other way counts as inactive or inconclusive.

Legend:
[1] = A CellTox Green Cytotoxicity Assay to monitor cytotoxicity in HEK293 cells - 40 hour (AID 1224871); note: nearly all actives have a fitted effect of over 45% in size
Procedure, shortened: (§1)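 HEK293 cells, 600/well, were preincubated 5 hours and then exposed to compounds at 37 C for up to 40 hours. A cell-impermeant cyanine dye staining dead-cell DNA was read by fluorescence at 0, 8, 16, 24, 32 and 40 h time points.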

[2] = qHTS RealTime-Glo MT Cell Viability Assay in HEK293 cells - 16 hour (AID 1224872); note: top concentration of the series differs between compounds; nearly all actives have a fitted effect of over 50% in size
Procedure, shortened: (§2)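 Reads taken at 0, 8, 16, 24, 32 and 40 h from the same wells. HEK293 cells (600/well) carried RealTime-Glo reagents from seeding, with compound added after a 5 h settle at 37 C.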

[3] = qHTS RealTime-Glo MT Cell Viability Assay in HepG2 cells - 8 hour (AID 1224873); note: nearly all actives have a fitted effect of over 55% in size
Procedure, shortened: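 Real-time viability: cells seeded at 600 per well together with NanoLuc and cell-permeant prosubstrate, compounds added after 5 h incubation. Luminescence tracked at 0, 8, 16, 24, 32 and 40 h of exposure.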

[4] = qHTS RealTime-Glo MT Cell Viability Assay in HEK293 cells - 40 hour (AID 1224874); details: RealTime-Glo luminescence; max response: active compounds read low; note: nearly all actives have a fitted effect of over 50% in size; note: potency is the fitted concentration of half-maximal effect
Procedure, shortened: (§3)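 600 cells/well were plated with the nonlytic NanoLuc/prosubstrate reagent, pre-incubated 5 h, then given 23 nL of compound in DMSO. Incubation at 37 C for 40 h, with luminescence from viable-cell-reduced substrate read repeatedly from 0 h.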

[5] = A CellTox Green Cytotoxicity Assay to monitor cytotoxicity in HEK293 cells - 24 hour (AID 1224875); note: series mostly up to about 77 µM; nearly all actives have a fitted effect of over 45% in size
Procedure, shortened: as §1

[6] = A CellTox Green Cytotoxicity Assay to monitor cytotoxicity in HepG2 cells - 16 hour (AID 1224876); note: nearly all actives have a fitted effect of over 45% in size; note: potency is the fitted concentration of half-maximal effect
Procedure, shortened: (§4)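 HepG2 cells, 600/well, preincubated 5 h with CellTox Green dye, then exposed to Tox21 compounds in DMSO at 37 C for up to 40 h. Dead-cell DNA fluorescence read at the indicated time point.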

[7] = qHTS RealTime-Glo MT Cell Viability Assay in HepG2 cells - 32 hour (AID 1224877); note: nearly all actives have a fitted effect of over 55% in size
Procedure, shortened: (§5)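 HepG2 suspension premixed with RealTime-Glo reagents is plated at 600 cells per well and left 5 h at 37 C/5% CO2. Compounds in DMSO then go in, and bioluminescence reflecting viable cell number is recorded over 40 h.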

[8] = A CellTox Green Cytotoxicity Assay to monitor cytotoxicity in HepG2 cells - 24 hour (AID 1224878); note: nearly all actives have a fitted effect of over 45% in size; note: potency is the fitted concentration of half-maximal effect
Procedure, shortened: as §4

[9] = qHTS RealTime-Glo MT Cell Viability Assay in HEK293 cells - 0 hour (AID 1224880)
Procedure, shortened: as §3

[10] = A CellTox Green Cytotoxicity Assay to monitor cytotoxicity in HepG2 cells - 0 hour (AID 1224882); note: nearly all actives have a fitted effect of over 35% in size
Procedure, shortened: as §4

[11] = A CellTox Green Cytotoxicity Assay to monitor cytotoxicity in HepG2 cells - 32 hour (AID 1224883); note: nearly all actives have a fitted effect of over 50% in size; note: potency is the fitted concentration of half-maximal effect
Procedure, shortened: as §4

[12] = A CellTox Green Cytotoxicity Assay to monitor cytotoxicity in HEK293 cells - 8 hour (AID 1224884); note: nearly all actives have a fitted effect of over 35% in size
Procedure, shortened: as §1

[13] = qHTS RealTime-Glo MT Cell Viability Assay in HepG2 cells - 16 hour (AID 1224885); note: nearly all actives have a fitted effect of over 50% in size
Procedure, shortened: as §5

[14] = qHTS RealTime-Glo MT Cell Viability Assay in HEK293 cells - 24 hour (AID 1224886); note: nearly all actives have a fitted effect of over 50% in size; note: potency is the fitted concentration of half-maximal effect
Procedure, shortened: as §2

[15] = qHTS RealTime-Glo MT Cell Viability Assay in HEK293 cells - 8 hour (AID 1224887)
Procedure, shortened: as §3

[16] = A CellTox Green Cytotoxicity Assay to monitor cytotoxicity in HEK293 cells - 16 hour (AID 1224888); note: nearly all actives have a fitted effect of over 35% in size
Procedure, shortened: as §1

[17] = qHTS RealTime-Glo MT Cell Viability Assay in HepG2 cells - 0 hour (AID 1224889); note: nearly all actives have a fitted effect of over 50% in size
Procedure, shortened: as §5

[18] = A CellTox Green Cytotoxicity Assay to monitor cytotoxicity in HepG2 cells - 40 hour (AID 1224879); note: nearly all actives have a fitted effect of over 40% in size; note: potency is the fitted concentration of half-maximal effect
Procedure, shortened: as §4

[19] = A CellTox Green Cytotoxicity Assay to monitor cytotoxicity in HEK293 cells - 32 hour (AID 1224881); note: nearly all actives have a fitted effect of over 40% in size
Procedure, shortened: as §1
% is set by controls: 0 for no effect and ±100 for the full control effect.

CC(CC(C#N)(c1ccccc1)C(C)C)N(C)C (stereo unspecified)
inactive: Potency [1] | Potency [2] | outcome [3] | max response [4] 6.67% | Potency [5] | Potency [6] | Potency [7] | Potency [8] | Potency [9] | Potency [10] | Potency [11] | Potency [12] | outcome [13] | Potency [14] | Potency [15] | Potency [16] | Potency [17]

CCCC1CCOC(C)S1 (stereo unspecified)
inactive: Potency [1] | Potency [2] | outcome [3] | max response [4] 4.04% | Potency [5] | Potency [6] | Potency [7] | Potency [8] | Potency [18] | Potency [9] | Potency [10] | Potency [11] | Potency [12] | outcome [13] | Potency [14] | Potency [15] | Potency [16] | Potency [17]

Cc1ccc(NC(=O)c2ccc(CN3CCN(C)CC3)cc2)cc1Nc1nccc(-c2cccnc2)n1
active: Potency [4] 21.3 µM | Potency [14] 21.3 µM
inactive: Potency [1] | outcome [3] | Potency [5] | Potency [6] | Potency [7] | Potency [8] | Potency [9] | Potency [19] | Potency [10] | Potency [12] | outcome [13] | Potency [16] | Potency [17]

CCn1nc(Cc2ccccc2)cc1C1CCN(C[C@H]2C[C@H](N(C)[C@@H](C(=O)O)C(C)C)C[C@@H]2c2cccc(F)c2)CC1
inactive: Potency [1] | outcome [3] | Potency [5] | Potency [6] | Potency [7] | Potency [8] | Potency [9] | Potency [10] | outcome [13] | Potency [16] | Potency [17]

O=C1c2ccccc2C(=O)C1c1ccc2ccccc2n1
inactive: outcome [3] | Potency [6] | Potency [7] | Potency [8] | Potency [9] | Potency [10] | Potency [11] | outcome [13] | Potency [17]

CC(O)C(C)O (stereo unspecified)
inactive: Potency [1] | Potency [2] | outcome [3] | max response [4] 12.1% | Potency [5] | Potency [6] | Potency [7] | Potency [8] | Potency [18] | Potency [9] | Potency [19] | Potency [10] | Potency [11] | outcome [13] | Potency [14] | Potency [15] | Potency [16] | Potency [17]

CCCN(C1CCN(C(=O)C2CCNCC2)CC1)[C@@H]1CCc2ccc(OC)cc2C1
inactive: outcome [3] | Potency [7] | Potency [9] | Potency [10] | outcome [13] | Potency [15] | Potency [17]

Cc1c(N=C=O)cccc1N=C=O
inactive: Potency [1] | Potency [2] | outcome [3] | max response [4] 2.75% | Potency [5] | Potency [6] | Potency [7] | Potency [9] | Potency [19] | Potency [10] | outcome [13] | Potency [14] | Potency [15] | Potency [16] | Potency [17]

CCOC(=O)CC(O)(CC(=O)OCC)C(=O)OCC
inactive: Potency [1] | outcome [3] | Potency [5] | Potency [6] | Potency [7] | Potency [8] | Potency [18] | Potency [9] | Potency [10] | Potency [11] | Potency [12] | outcome [13] | Potency [15] | Potency [16] | Potency [17]

C[C@H](CN1CCCC1)C(=O)c1ccc(C(F)(F)F)cc1
active: Potency [6] 21.3 µM | Potency [8] 21.3 µM | Potency [18] 21.3 µM | Potency [11] 21.3 µM
inactive: outcome [3] | Potency [10] | Potency [12] | Potency [16] | Potency [17]

C=C[Si]1(C)O[Si](C)(C=C)O[Si](C)(C=C)O[Si](C)(C=C)O1 (stereo unspecified)
inactive: Potency [1] | Potency [2] | outcome [3] | max response [4] -1.07% | Potency [5] | Potency [7] | Potency [9] | Potency [19] | Potency [10] | Potency [12] | Potency [14] | Potency [15] | Potency [16] | Potency [17]

Nc1ncnc2c1ncn2[C@@H]1O[C@H](CO)[C@@H](O)[C@H]1O
inactive: Potency [1] | outcome [3] | max response [4] 6.09% | Potency [5] | Potency [6] | Potency [7] | Potency [8] | Potency [18] | Potency [9] | Potency [10] | Potency [11] | Potency [12] | outcome [13] | Potency [15] | Potency [16] | Potency [17]

CNc1ccccc1
inactive: Potency [1] | Potency [2] | outcome [3] | Potency [5] | Potency [6] | Potency [7] | Potency [8] | Potency [18] | Potency [9] | Potency [19] | Potency [10] | Potency [11] | Potency [12] | outcome [13] | Potency [14] | Potency [15] | Potency [16] | Potency [17]

O=c1[nH]nc(-c2ccc([N+](=O)[O-])o2)o1
inactive: Potency [1] | Potency [2] | outcome [3] | Potency [5] | Potency [6] | Potency [7] | Potency [8] | Potency [9] | Potency [19] | Potency [10] | Potency [11] | Potency [12] | outcome [13] | Potency [14] | Potency [15] | Potency [16] | Potency [17]

COC(=O)/C=C/C(C)=C\C=C\C(C)=C\C=C\C=C(C)\C=C\C=C(C)\C=C\C(=O)O
inactive: Potency [1] | Potency [2] | outcome [3] | max response [4] 1.87% | Potency [5] | Potency [6] | Potency [7] | Potency [8] | Potency [19] | Potency [10] | Potency [11] | Potency [12] | outcome [13] | Potency [14] | Potency [15] | Potency [16] | Potency [17]

Oc1ccc(CCNCCCCCCNCCc2ccccc2)cc1O
inactive: Potency [1] | outcome [3] | Potency [5] | Potency [6] | Potency [8] | Potency [9] | Potency [19] | Potency [10] | Potency [12] | outcome [13] | Potency [16] | Potency [17]
active: Potency [4] 23.9 µM

O=C(O)COCC(=O)O
inactive: Potency [2] | outcome [3] | max response [4] -0.496% | Potency [5] | Potency [6] | Potency [7] | Potency [8] | Potency [18] | Potency [9] | Potency [19] | Potency [10] | Potency [11] | outcome [13] | Potency [14] | Potency [15] | Potency [16] | Potency [17]

CC/C=C\CCO
inactive: Potency [1] | Potency [2] | outcome [3] | Potency [5] | Potency [6] | Potency [7] | Potency [8] | Potency [18] | Potency [9] | Potency [19] | Potency [10] | Potency [11] | Potency [12] | outcome [13] | Potency [14] | Potency [15] | Potency [16] | Potency [17]

Cc1cc(C)c(C)c(O)c1
inactive: Potency [1] | Potency [2] | outcome [3] | Potency [5] | Potency [6] | Potency [7] | Potency [8] | Potency [9] | Potency [19] | Potency [10] | Potency [11] | Potency [12] | outcome [13] | Potency [14] | Potency [15] | Potency [16] | Potency [17]

O=[N+]([O-])c1ccccc1CCO
inactive: Potency [1] | Potency [2] | outcome [3] | Potency [5] | Potency [6] | Potency [7] | Potency [8] | Potency [10] | Potency [11] | Potency [12] | outcome [13] | Potency [14] | Potency [15] | Potency [16] | Potency [17]

Cc1cccc(C)c1NC(=O)CN1CCCC1
inactive: Potency [1] | Potency [2] | outcome [3] | Potency [5] | Potency [6] | Potency [7] | Potency [8] | Potency [18] | Potency [19] | Potency [10] | Potency [11] | Potency [12] | outcome [13] | Potency [14] | Potency [15] | Potency [16] | Potency [17]

Cc1cc(C)n(CO)n1
inactive: Potency [1] | Potency [2] | outcome [3] | max response [4] 1.2% | Potency [5] | Potency [6] | Potency [7] | Potency [8] | Potency [18] | Potency [10] | Potency [11] | Potency [12] | Potency [14] | Potency [15] | Potency [16] | Potency [17]

CC(Cc1ccccc1)(NC(=O)CN)c1ccccc1 (stereo unspecified)
inactive: Potency [1] | Potency [2] | outcome [3] | Potency [5] | Potency [6] | Potency [7] | Potency [8] | Potency [9] | Potency [19] | Potency [10] | Potency [11] | Potency [12] | outcome [13] | Potency [14] | Potency [15] | Potency [16] | Potency [17]
